# In PubChem BioAssay:
# For part of these data: Measured potencies and affinities stand elsewhere. The source made the active and inactive calls. Unless noted, how the calls were made is not given here.
# Test system: Ras-related protein Rab-7a (dog), GTP binding
# Assay: Rab7 GTP binding inhibitors, potency, dose response, biochemical, wildtype, multiplex bead flow cytometry (AID 1336)
# Settings: bead-based flow cytometry, fluorescent GTP binding to Rab7; series mostly up to 100 µM
row,Compound,outcome
1,O=C(c1cccnc1SCCc1ccccc1)N1CCOCC1,inactive
2,COc1cc(/C=N/NC(=O)CCN2CCN(c3ccccc3)CC2)cc(OC)c1OC,inactive
3,O=C(O)c1ccc(CNCc2ccccc2Cl)s1,inactive
4,CCN(CC)c1ccc(/C=N/OCC(=O)Nc2cccc(C)c2)cc1,inactive
5,CCc1ccccc1NCc1sc(C(=O)O)cc1C,inactive
6,COc1ccc(-c2nn3c(-c4ccco4)nnc3s2)cc1OC,inactive
7,CS(=O)(=O)Nc1ccc(Br)cc1C(=O)c1ccccc1,inactive
8,Cn1c(N/N=C/c2cccs2)nc2c1c(=O)n(Cc1ccccc1)c(=O)n2C,inactive
9,Cc1ccc(C(C)C)c(OCCSc2nc3ccccc3n2CC(=O)O)c1,inactive
10,OCC(CO)(CO)NCc1ccc(-c2ccccc2)cc1,inactive
11,CCC(Oc1ccc2ccccc2c1)C(=O)O (stereo not drawn),inactive
12,CCOc1ccccc1C1C(C(=O)OC)=C(N)OC2=C1C(=O)CCC2 (stereo not drawn),inactive
13,O=C(O)c1ccc(COc2ccc(F)cc2)o1,inactive
14,COc1cc2[nH]c(=S)nc(NCCc3ccc(C)cc3)c2cc1OC,inactive
15,CC(C)(C)c1ccc(OCCn2cc(C(=O)O)c3ccccc32)cc1,inactive
16,COc1ccc(C2=Nn3c(nnc3-c3ccccc3)SC2)cc1OC,inactive
17,COc1cc(/C=N/Nc2nn3cnnc3c3ccccc23)ccc1O,inactive
18,Cc1ccc(Nc2cc(C(=O)O)c3ccccc3n2)c(C)c1,inactive
19,COc1cc2c(C)nc3c(c(C)nn3-c3ccccc3)c2cc1OC,inactive
20,O=C(O)c1ccc(CNCc2ccc(F)cc2)cc1,inactive

row,Compound,outcome
1,COc1ccc(CC(C)N2CCN(Cc3ccccc3)CC2)c(OC)c1 (stereo not drawn),inactive
2,O=C(Cn1nc(-c2ccccc2)c2ccccc2c1=O)Nc1ccccn1,inactive
3,CCCN(CC1CC1)C(=S)Nc1ccc(Oc2ccccc2)cc1,inactive
4,Cc1cccc(CNc2nc(C)ccc2C(=O)O)c1,inactive
5,CC(SC(=S)N(C)Cc1cccs1)C(=O)O (stereo not drawn),inactive
6,O=c1c2ccccc2nc2c3ccccc3c(NCc3cccnc3)nn12,inactive
7,COc1ccc(C(=O)N/C(=C\c2cccc([N+](=O)[O-])c2)C(=O)Nc2cccc(C(=O)O)c2)cc1,inactive
8,O=C(O)c1ccc(CSCc2ccccc2Cl)o1,inactive
9,O=C(C#Cc1cccc(O)c1)c1ccc([N+](=O)[O-])cc1,inactive
10,CCOc1ccc(-n2nc3c(=O)[nH]nc(C)c3c2C)cc1,inactive
11,O=C(CNC(=O)Cc1ccccc1)N=Nc1c(O)n(Cc2ccc3c(c2)OCO3)c2ccccc12,inactive
12,CCOC(=O)c1c(-c2ccccc2)csc1NC(=O)/C(C#N)=C/c1ccc(O)c(OC)c1,inactive
13,C/C(=N\Nc1cc(C)nc(-c2ccccc2)n1)c1cccc([N+](=O)[O-])c1,inactive
14,C=CCn1c(SCC(=O)Nc2ccc3c(c2)OCO3)nnc1-c1cc(Br)ccc1O,inactive
15,CC(C)OCCCn1c(=NC(=O)c2ccncc2)c(C#N)cc2c(=O)n3ccccc3nc21,inactive
16,COc1cccc(NC(=O)CSc2nc3c([nH]c4ccccc43)c(=O)n2C)c1,inactive
17,COc1ccc(OCCSc2nc3nc(C)cc(C)n3n2)cc1,inactive
18,CCc1nnc(NC(=O)CSc2nnc(CNc3ccc(F)cc3)n2C2CCCCC2)s1,inactive
19,CCOC(=O)c1ccc2ncc(-c3ccccc3)nc2c1,inactive

# Target: Ras-related C3 botulinum toxin substrate 1 (Homo sapiens) (UniProt P63000)
# Assay: wildtype Rac1 GTP binding inhibitors, dose response, biochemical, multiplex bead flow cytometry (AID 1340;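 active means dose curve with midpoint inside tested range, moderate steepness, plateau gap beyond fit error, low compound glow and bead-link interference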)
# Settings: GST-Rac1 beads, Bodipy-FL-GTP binding; at 100 µM (top of the series) unless noted
row,Compound,"GTP binding signal, raw median fluorescence (lower = inhibition) (MCF (arbitrary fluorescence units))"
1,O=C(c1cccnc1SCCc1ccccc1)N1CCOCC1,64.8
2,COc1cc(/C=N/NC(=O)CCN2CCN(c3ccccc3)CC2)cc(OC)c1OC,236
3,O=C(O)c1ccc(CNCc2ccccc2Cl)s1,32.2
4,CCN(CC)c1ccc(/C=N/OCC(=O)Nc2cccc(C)c2)cc1,0
5,CCc1ccccc1NCc1sc(C(=O)O)cc1C,31.9
6,COc1ccc(-c2nn3c(-c4ccco4)nnc3s2)cc1OC,143
7,CS(=O)(=O)Nc1ccc(Br)cc1C(=O)c1ccccc1,205
8,Cn1c(N/N=C/c2cccs2)nc2c1c(=O)n(Cc1ccccc1)c(=O)n2C,143
9,Cc1ccc(C(C)C)c(OCCSc2nc3ccccc3n2CC(=O)O)c1,32.1
10,OCC(CO)(CO)NCc1ccc(-c2ccccc2)cc1,214
11,CCC(Oc1ccc2ccccc2c1)C(=O)O (stereo not drawn),190
12,CCOc1ccccc1C1C(C(=O)OC)=C(N)OC2=C1C(=O)CCC2 (stereo not drawn),184
13,O=C(O)c1ccc(COc2ccc(F)cc2)o1,35
14,COc1cc2[nH]c(=S)nc(NCCc3ccc(C)cc3)c2cc1OC,125
15,CC(C)(C)c1ccc(OCCn2cc(C(=O)O)c3ccccc32)cc1,30.4
16,COc1ccc(C2=Nn3c(nnc3-c3ccccc3)SC2)cc1OC,214
17,COc1cc(/C=N/Nc2nn3cnnc3c3ccccc23)ccc1O,90.4
18,Cc1ccc(Nc2cc(C(=O)O)c3ccccc3n2)c(C)c1,33.1
19,COc1cc2c(C)nc3c(c(C)nn3-c3ccccc3)c2cc1OC,167
20,O=C(O)c1ccc(CNCc2ccc(F)cc2)cc1,260

row,Compound,"GTP binding signal, raw median fluorescence (lower = inhibition) (MCF (arbitrary fluorescence units))"
1,COc1ccc(CC(C)N2CCN(Cc3ccccc3)CC2)c(OC)c1 (stereo not drawn),272
2,O=C(Cn1nc(-c2ccccc2)c2ccccc2c1=O)Nc1ccccn1,194
3,CCCN(CC1CC1)C(=S)Nc1ccc(Oc2ccccc2)cc1,258
4,Cc1cccc(CNc2nc(C)ccc2C(=O)O)c1,58
5,CC(SC(=S)N(C)Cc1cccs1)C(=O)O (stereo not drawn),312
6,O=c1c2ccccc2nc2c3ccccc3c(NCc3cccnc3)nn12,157
7,COc1ccc(C(=O)N/C(=C\c2cccc([N+](=O)[O-])c2)C(=O)Nc2cccc(C(=O)O)c2)cc1,162
8,O=C(O)c1ccc(CSCc2ccccc2Cl)o1,30.2
9,O=C(C#Cc1cccc(O)c1)c1ccc([N+](=O)[O-])cc1,138
10,CCOc1ccc(-n2nc3c(=O)[nH]nc(C)c3c2C)cc1,189
11,O=C(CNC(=O)Cc1ccccc1)N=Nc1c(O)n(Cc2ccc3c(c2)OCO3)c2ccccc12,112
12,CCOC(=O)c1c(-c2ccccc2)csc1NC(=O)/C(C#N)=C/c1ccc(O)c(OC)c1,233
13,C/C(=N\Nc1cc(C)nc(-c2ccccc2)n1)c1cccc([N+](=O)[O-])c1,193
14,C=CCn1c(SCC(=O)Nc2ccc3c(c2)OCO3)nnc1-c1cc(Br)ccc1O,108
15,CC(C)OCCCn1c(=NC(=O)c2ccncc2)c(C#N)cc2c(=O)n3ccccc3nc21,161
16,COc1cccc(NC(=O)CSc2nc3c([nH]c4ccccc43)c(=O)n2C)c1,293
17,COc1ccc(OCCSc2nc3nc(C)cc(C)n3n2)cc1,178
18,CCc1nnc(NC(=O)CSc2nnc(CNc3ccc(F)cc3)n2C2CCCCC2)s1,0
19,CCOC(=O)c1ccc2ncc(-c3ccccc3)nc2c1,259
